Results taken from PubChem BioAssay (NCATS).
Where “and” joins values, the source holds several entries; their conditions need not be identical. Equal values may be shown once. Records with an inconclusive call do not appear. Calls of active or inactive are those of the source. Unless noted, the call rests on the fitted dose curve; in most records, active means well fitted curve in the direction sought with a large enough effect; inconclusive means small, poorly fitted or top-dose-only effect, or another doubt; inactive means no such curve, though single readings can be large; an effect the other way counts as inactive or inconclusive.

Columns and labels:
[1] = Primary qHTS for inhibitors of nuclear receptor binding SET domain protein 2 (NSD2) in an RCH-ACV wild type WT cells (2C) (AID 1645877); further: nearly all actives have a fitted effect of over 70% in size; further: potency means the concentration at half of the fitted maximal effect
[2] = molecular target: Glutathione peroxidase 1 (Homo sapiens) (UniProt P07203); experiment: Primary qHTS Assay for Inhibitors of Recombinant Selenoprotein Glutathione Peroxidase 1 (GPX1) (AID 1845191); further: nearly all actives have a fitted effect of over 65% in size; further: potency means the concentration at half of the fitted maximal effect
In short: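 NADPH consumption tracked by fluorescence at 340/450 nm between t=0 and t=15 min, room temperature. Final mix: 10 nM GPX1, 100 nM glutathione reductase, 1 mM GSH, 0.5 mM NADPH, 0.5 mM cumene hydroperoxide, 0.01% BSA; 30 min compound–enzyme preincubation.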

[3] = molecular target: Phospholipid hydroperoxide glutathione peroxidase GPX4 (Homo sapiens) (UniProt P36969); experiment: Primary qHTS Assay for Inhibitors of Recombinant Selenoprotein Glutathione Peroxidase 4 (GPX4) (AID 1845192); further: nearly all actives have a fitted effect of over 65% in size; further: potency means the concentration at half of the fitted maximal effect
In short: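 NADPH consumption followed by fluorescence at 340/450 nm, t=0 and after 15 min at room temperature. Reaction started with cumene hydroperoxide (0.5 mM final) after 30 min compound–GPX4 preincubation; final 200 nM GPX4, 100 nM GR, 1 mM GSH, 0.5 mM NADPH.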

[4] = qHTS drug screen for cell cycle checkpoint inhibitors in PARPi-resistant BRCA-mutant ovarian cancer cell lines. (AID 1963452; calls by dose curve; further: potency means the concentration at half of the fitted maximal effect); settings: PEO1/OlaR viability, CellTiter-Glo luminescence, 96 h; for Z-AUC: stronger effect = lower value
In short: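 PEO1, PEO4 and PEO1/OlaR ovarian cancer cells, 600 per well, exposed 96 h at 37C to a dilution series. Viability read by CellTiter-Glo luminescence, normalized to DMSO and empty wells; activity summarized as Z-AUC.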

[5] = Primary qHTS for inhibitors of nuclear receptor binding SET domain protein 2 (NSD2) in an isogenic RCH-ACV NSD2 p.E1099K mutant (9B) (AID 1645876); further: nearly all actives have a fitted effect of over 70% in size; further: potency means the concentration at half of the fitted maximal effect
[6] = NCATS anti-infectives library activity on HEK293 viability as a counter-qHTS vs the C. elegans viability qHTS (AID 1745854);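 further: HEK293 cells exposed to compounds for 24 hr before the viability read; on the % scale 0 is the no-effect control and ±100 the full control effect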
In short: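 Counter-screen for cytotoxicity: HEK293, 24 hr, 37C, compounds up to 41.7 uM final (a dilution series, 1:5). Readout CellTiter-Glo luminescence, 10 min RT. Digitonin control, 83.3 uM final.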

[7] = molecular target: Tyrosine-protein kinase Yes (Homo sapiens) (UniProt P07947); experiment: qHTS for small molecule inhibitors of Yes1 kinase: Primary Screen (AID 686947);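 further: plate controls were DMSO with enzyme for no effect and no-enzyme DMSO wells for full effect; nearly all actives have a fitted effect of over 60% in size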
In short: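 ADP-Glo luminescence reports ADP formed by 4 nM Yes1 phosphorylating poly(E4Y) (0.3 mg/mL) with 0.1 mM ATP for 60 min at room temperature, following 20 min compound preincubation; normalised between DMSO wells with and without enzyme.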

[8] = qHTS for small molecule inhibitors of Yes1 kinase: Counter Assay (AID 686950);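 further: no kinase present so only ADP-Glo detection of a fixed ADP amount is tested; luminescence from ADP-Glo reporting ADP in a fixed ATP and ADP mixture; series mostly up to about 77 µM; 0% = DMSO wells with ATP plus ADP and -100% = ATP-only wells without ADP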
In short: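 ADP-Glo luminescence read after a 60 min room-temperature incubation of compound with an ATP/ADP mix (0.08 mM/0.02 mM) and no kinase, following a 20 min compound preincubation. Signal scaled between ATP+ADP (max) and 0.1 mM ATP-only (min) wells; Tris pH 7.5, Mg2+, DTT.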

[9] = measured here: PEO1 parental Z-AUC

Phospholipid hydroperoxide glutathione peroxidase GPX4 (Homo sapiens), sequence (P36969 whole entry, looked up): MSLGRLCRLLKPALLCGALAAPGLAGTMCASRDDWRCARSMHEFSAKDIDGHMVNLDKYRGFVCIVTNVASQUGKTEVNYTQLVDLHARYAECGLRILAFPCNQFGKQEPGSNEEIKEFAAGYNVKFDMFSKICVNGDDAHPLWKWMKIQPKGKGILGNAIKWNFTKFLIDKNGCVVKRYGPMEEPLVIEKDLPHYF
Glutathione peroxidase 1 (Homo sapiens), sequence (P07203 whole entry, looked up): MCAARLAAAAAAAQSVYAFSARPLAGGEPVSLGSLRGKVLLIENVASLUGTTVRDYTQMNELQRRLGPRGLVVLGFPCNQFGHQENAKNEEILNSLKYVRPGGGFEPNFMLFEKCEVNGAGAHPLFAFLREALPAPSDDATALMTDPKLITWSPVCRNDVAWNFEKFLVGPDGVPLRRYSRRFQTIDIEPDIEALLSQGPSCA
Tyrosine-protein kinase Yes (Homo sapiens), sequence (P07947 whole entry, looked up): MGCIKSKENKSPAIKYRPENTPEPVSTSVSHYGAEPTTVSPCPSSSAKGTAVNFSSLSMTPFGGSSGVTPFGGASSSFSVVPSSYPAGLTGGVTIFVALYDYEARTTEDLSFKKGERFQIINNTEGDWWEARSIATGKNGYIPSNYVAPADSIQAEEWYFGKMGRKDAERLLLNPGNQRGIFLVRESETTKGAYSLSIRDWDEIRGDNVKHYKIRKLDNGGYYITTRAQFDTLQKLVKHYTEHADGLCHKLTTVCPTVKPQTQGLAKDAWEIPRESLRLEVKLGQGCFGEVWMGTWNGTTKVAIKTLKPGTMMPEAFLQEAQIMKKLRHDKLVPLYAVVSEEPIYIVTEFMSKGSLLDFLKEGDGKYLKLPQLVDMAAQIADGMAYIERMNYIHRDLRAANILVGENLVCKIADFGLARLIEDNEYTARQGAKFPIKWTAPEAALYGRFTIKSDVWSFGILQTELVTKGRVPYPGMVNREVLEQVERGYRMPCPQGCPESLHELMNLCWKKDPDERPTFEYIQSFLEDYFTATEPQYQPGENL

## COc1ncc(Nc2ncc(C(C)N3CCN(S(C)(=O)=O)CC3)cc2-c2nc(C)nc(N)n2)cc1F (centres undefined)
[1]
  Potency: inactive
[2]
  Potency: inactive
[3]
  Potency: inactive
[4]
  Z-AUC: 0.314 (inactive)
[4]; [9]
  Z-AUC: 0.577
[4]; measured here: PEO4 Z-AUC
  Z-AUC: 0.144

## O=C(O/N=C1\c2ccccc2-c2nc3ccccc3nc21)c1ccco1
[5]
  Potency: 18.4 µM (active)
[2]
  Potency: inactive

## C[C@@H]1CC2C3C[C@H](F)C4=CC(=O)C=C[C@]4(C)[C@@]3(F)[C@@H](O)C[C@]2(C)[C@@]1(OC(=O)c1ccco1)C(=O)SCF (some centres undefined)
[1]
  Potency: inactive
[2]
  Potency: inactive
[4]
  Z-AUC: 0.16 (inactive)
[4]; [9]
  Z-AUC: 0.658
[4]; measured here: PEO4 Z-AUC
  Z-AUC: -0.282

## C[C@H]1C[C@@H](n2c(Nc3ccc(OC(F)(F)F)cc3)nc3cc(CCC(=O)O)ccc32)CC(C)(C)C1
[5]
  Potency: inactive
[2]
  Potency: inactive
[3]
  Potency: 2.55 µM (active)
[4]
  Z-AUC: 0.184 (inactive)
[4]; [9]
  Z-AUC: 0.953
[4]; measured here: PEO4 Z-AUC
  Z-AUC: 0.855

## COc1cc(Nc2cnc(C#N)c(O[C@H](C)CN(C)C)n2)ncc1-c1cnn(C)c1
[5]
  Potency: 0.148 µM (active)
[1]
  Potency: 0.833 µM (active)
[2]
  Potency: inactive
[3]
  Potency: inactive
[4]
  Z-AUC: -0.958 (inactive)
[4]; [9]
  Z-AUC: -0.63
[4]; measured here: PEO4 Z-AUC
  Z-AUC: -0.472

## CSc1ccc(C(=O)/C=C/c2cc(C)c(OC(C)(C)C(=O)O)c(C)c2)cc1
[5]
  Potency: 19.1 µM (active)
[1]
  Potency: 17.1 µM (active)
[2]
  Potency: inactive
[4]
  Z-AUC: -0.442 (inactive)
[4]; [9]
  Z-AUC: 0.00794
[4]; measured here: PEO4 Z-AUC
  Z-AUC: -0.391

## COC(=O)N[C@H](C(=O)N1CCC[C@H]1c1ncc(-c2ccc(-c3ccc(-c4cnc([C@@H]5CCCN5C(=O)[C@@H](NC(=O)OC)C(C)C)[nH]4)cc3)cc2)[nH]1)C(C)C
[1]
  Potency: 20.9 µM (active)
[2]
  Potency: 16.1 µM (active)
[3]
  Potency: 18 µM (active) and 20 µM (active)
[4]
  Z-AUC: -0.519 (inactive)
[4]; [9]
  Z-AUC: -0.789
[4]; measured here: PEO4 Z-AUC
  Z-AUC: -0.801

## O=C(NO)C1(CS(=O)(=O)c2ccc(Oc3ccc(Cl)cc3)cc2)CCOCC1
[5]
  Potency: 16.6 µM (active)
[1]
  Potency: 16.6 µM (active)
[2]
  Potency: inactive
[3]
  Potency: inactive
[4]
  Z-AUC: 1.18 (inactive)
[4]; [9]
  Z-AUC: 0.196
[4]; measured here: PEO4 Z-AUC
  Z-AUC: 0.465

## CCC[C@H](NC(=O)[C@@H]1[C@H]2CCC[C@H]2CN1C(=O)[C@@H](NC(=O)[C@@H](NC(=O)c1cnccn1)C1CCCCC1)C(C)(C)C)C(=O)C(=O)NC1CC1
[1]
  Potency: 5.9 µM (active)
[6]
  outcome: inactive
[2]
  Potency: inactive
[3]
  Potency: inactive
[4]
  Z-AUC: 1.49 (inactive)
[4]; [9]
  Z-AUC: 0.769
[4]; measured here: PEO4 Z-AUC
  Z-AUC: 0.725

## NC(=O)C1=C(O)[C@@]2(O)C(=O)C3=C(O)c4c(O)cccc4C[C@H]3C[C@H]2CC1=O
[5]
  Potency: 4.17 µM (active)
[1]
  Potency: 3.32 µM (active)
[2]
  Potency: inactive
[4]
  Z-AUC: -0.543 (inactive)
[4]; [9]
  Z-AUC: -1.08
[4]; measured here: PEO4 Z-AUC
  Z-AUC: -1.12

## CC1=C(c2ccc(O)cc2)[C@H](c2ccc(OCCN3CCCCC3)cc2)Oc2cc(O)ccc21
[5]
  Potency: inactive
[2]
  Potency: inactive
[3]
  Potency: inactive
[4]
  Z-AUC: 0.716 (inactive)
[4]; [9]
  Z-AUC: 0.402
[4]; measured here: PEO4 Z-AUC
  Z-AUC: -0.752

## Cc1noc(C)c1-c1ccc(-c2cc(C(N)=O)c(NC(N)=O)s2)c(O[C@H]2CCNC2)c1
[5]
  Potency: 16.6 µM (active)
[1]
  Potency: 14.8 µM (active)
[2]
  Potency: inactive
[4]
  Z-AUC: -0.139 (inactive)
[4]; [9]
  Z-AUC: -0.81
[4]; measured here: PEO4 Z-AUC
  Z-AUC: -0.908

## Nc1nonc1-c1nc2cnccc2n1C1CC1
[7]
  outcome: inactive
[8]
  outcome: inactive
[5]
  Potency: 20.6 µM (active)
[1]
  Potency: 8.2 µM (active)
[2]
  Potency: inactive

## C/C(=C\c1csc(C)n1)[C@@H]1C[C@@H]2O[C@]2(C)CCC[C@H](C)[C@H](O)[C@@H](C)C(=O)C(C)(C)[C@@H](O)CC(=O)N1
[5]
  Potency: 0.934 µM (active)
[1]
  Potency: 0.742 µM (active)
[2]
  Potency: inactive
[3]
  Potency: inactive
[4]
  Z-AUC: -0.955 (inactive)
[4]; [9]
  Z-AUC: -1.61
[4]; measured here: PEO4 Z-AUC
  Z-AUC: -1.78

## C[n+]1ccc(-c2c3nc(c(-c4cc[n+](C)cc4)c4ccc([nH]4)c(-c4cc[n+](C)cc4)c4nc(c(-c5cc[n+](C)cc5)c5ccc2[nH]5)C=C4)C=C3)cc1
[1]
  Potency: inactive

## CCN1/C(=C/C(C)=O)Sc2ccc(O)cc21
[1]
  Potency: 14.6 µM (active)

## CO[C@H]1C[C@@H]2CC[C@@H](C)[C@@](O)(O2)C(=O)C(=O)N2CCCC[C@H]2C(=O)O[C@H]([C@H](C)C[C@@H]2CC[C@@H](OCCO)[C@H](OC)C2)CC(=O)[C@H](C)/C=C(/C)[C@@H](O)[C@@H](OC)C(=O)[C@H](C)C[C@H](C)/C=C\C=CC=C1C
[5]
  Potency: 0.118 µM (active)
[1]
  Potency: 0.0742 µM (active)
[2]
  Potency: inactive
[4]
  Z-AUC: 0.703 (inactive)
[4]; [9]
  Z-AUC: 0.778
[4]; measured here: PEO4 Z-AUC
  Z-AUC: 0.68

## CCn1c(-c2nonc2N)nc2cncc(C(=O)N3CC[C@H](N)C3)c21
[5]
  Potency: 10.3 µM (active)
[2]
  Potency: inactive

## NC(=O)c1cc(F)cc2c1C(=O)N(C1CCN(C3CCC(F)(F)CC3)CC1)C2
[5]
  Potency: inactive
[6]
  outcome: inactive
[2]
  Potency: inactive
[3]
  Potency: inactive
[4]
  Z-AUC: -0.257 (inactive)
[4]; [9]
  Z-AUC: -0.805
[4]; measured here: PEO4 Z-AUC
  Z-AUC: -0.459

## CCN(C)S(=O)(=O)Nc1ccc(F)c(C(=O)c2c[nH]c3ncc(-c4cnc(C5CC5)nc4)cc23)c1F
[5]
  Potency: 8.33 µM (active)
[1]
  Potency: 7.42 µM (active)
[2]
  Potency: inactive
[4]
  Z-AUC: 0.933 (inactive)
[4]; [9]
  Z-AUC: 0.554
[4]; measured here: PEO4 Z-AUC
  Z-AUC: 0.574

## Cc1noc(-c2ccc(-c3ccc(C4(C(=O)O)CC4)cc3)cc2)c1NC(=O)O[C@H](C)c1ccccc1
[5]
  Potency: 16.6 µM (active)
[1]
  Potency: 16.6 µM (active)
[3]
  Potency: 9.04 µM (active)
[4]
  Z-AUC: 1.39 (inactive)
[4]; [9]
  Z-AUC: 1.53
[4]; measured here: PEO4 Z-AUC
  Z-AUC: 1.53

## C=CC(=O)N[C@H]1CN(c2nc(Nc3cn(C)nc3OC)c3ncn(C)c3n2)C[C@@H]1F
[5]
  Potency: 14.8 µM (active)
[1]
  Potency: 20.9 µM (active)
[2]
  Potency: inactive
[3]
  Potency: inactive
[4]
  Z-AUC: 0.581 (inactive)
[4]; [9]
  Z-AUC: 0.0382
[4]; measured here: PEO4 Z-AUC
  Z-AUC: 0.231

## COc1ccc(S(=O)(=O)N(C(C)=O)c2ccccc2/C=C/c2cc[n+]([O-])cc2)cc1
[5]
  Potency: 1.05 µM (active)
[1]
  Potency: 1.05 µM (active)
[2]
  Potency: inactive
[4]
  Potency: 1.1 µM (active)
[4]; [9]
  Z-AUC: -1.34
[4]; measured here: PEO4 Z-AUC
  Z-AUC: -1.39
